Test results published in PubChem BioAssay (Tox21).
Several values for one entry are separate records, joined by “and”; a condition that tells them apart may be missing. Equal values may be shown once. Results filed as inconclusive are left out. A number with no mark means an inactive call. Activity calls are given as the source filed them. Calls follow the shape of the dose curve; as a rule, active = well fitted activation curve with a large enough effect in the repeat runs; inconclusive = weak or mixed curves; inactive = flat fitted curve, though single readings scatter.

Experiment: A CellTox Green Cytotoxicity Assay to monitor cytotoxicity in HEK293 cells - 32 hour (AID 1224881); also: nearly all actives have a fitted effect of over 40% in size
Settings: CellTox Green fluorescence; series mostly up to 76.8 µM; cytotoxicity increase: at the top concentration
Method in brief: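 Tox21 screen in HEK293: membrane-impermeant cyanine dye fluoresces on binding dead-cell DNA; compound pinned 5 h post-seeding, plates held at 37 C, signal read repeatedly through 40 h.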
% is scaled to controls: 0 for no effect and ±100 for the full control effect; potency is read from the fitted curve at half-maximal effect.

SMILES	Potency	cytotoxicity increase
O=[N+]([O-])c1cc(C(F)(F)F)c(Cl)c([N+](=O)[O-])c1Nc1ncc(C(F)(F)F)cc1Cl	24.5 µM (active)	–
CC#C[C@]1(O)CC[C@H]2[C@@H]3C[C@H](C)C4=CC(=O)CC[C@]4(C)[C@H]3CC[C@@]21C	–	6.85% [at 35.3 µM]
CNC(=O)O/N=C(\C)C(C)S(C)(=O)=O (centres undefined)	–	-7.56% [at 725 µM]
O=P(Cl)(Cl)Cl	–	1.1%
O=Cc1ccccc1	–	12.9%
N#Cc1c[nH]cc1-c1cccc2c1OC(F)(F)O2	–	7.44%
COc1nc(C)nc(NC(=O)NS(=O)(=O)c2ccccc2Cl)n1	–	3%
c1ccc(N=NNc2ccccc2)cc1	50.7 µM (active) and 43.6 µM (active)	–
O.O.O.O=C([O-])[C@H]([O-])[C@@H]([O-])C(=O)[O-].O=C([O-])[C@H]([O-])[C@@H]([O-])C(=O)[O-].[K+].[K+].[Sb+3].[Sb+3]	–	17.7%
Nc1ccc(N=Nc2ccccc2)cc1	–	-4.42%
CCC[CH2][Sn]([CH2]CCC)([CH2]CCC)[O][Sn]([CH2]CCC)([CH2]CCC)[CH2]CCC	0.339 µM (active)	–
C#CCO	–	-0.663%
ClCBr	–	-4.18%
COP(=S)(OC)Oc1nc(Cl)c(Cl)cc1Cl	–	-2.5%
CC(=O)[O][Sn]([c]1ccccc1)([c]1ccccc1)[c]1ccccc1	0.219 µM (active)	–
CCCCCON=O	–	-3.65%
OCC(Br)CBr (centres undefined)	–	10.9%
[O]=[Cr](=[O])([OH])[O][Cr](=[O])(=[O])[OH]	inactive	–
N#CC(C#N)=NNc1cccc(Cl)c1	–	27%
CO/N=C(/C1=NOCCO1)c1ccccc1Oc1ncnc(Oc2ccccc2Cl)c1F	–	2.71%

SMILES	Potency	cytotoxicity increase
CC(C)C(Nc1ccc(C(F)(F)F)cc1Cl)C(=O)OC(C#N)c1cccc(Oc2ccccc2)c1 (centres undefined)	–	2.07%
[Cl-].[Cl-].[Sn+2]	–	2.58%
COP(=O)(OC)O/C(=C\Cl)c1cc(Cl)c(Cl)cc1Cl	–	7.09%
CCCN	–	-1.06%
O=S1OCC2C(CO1)C1(Cl)C(Cl)=C(Cl)C2(Cl)C1(Cl)Cl (centres undefined)	49 µM (active) and 54.9 µM (active)	–
CSSC	–	-13%
CC(C)(C)c1ccc(OP(=O)(Oc2ccccc2)Oc2ccccc2)cc1	–	-6.58%
C=CCBr	–	-9.59%
CC(C)=CCN1CC[C@@]2(C)c3cc(O)ccc3C[C@@H]1[C@@H]2C	–	-5.68%
CC[C@]1(O)CC[C@H]2[C@@H]3CCC4=CCCC[C@@H]4[C@H]3CC[C@@]21C	–	12.8% [at 35.3 µM]
O=C1C(Cl)=C(Cl)C(=O)C(Cl)=C1Cl	21.8 µM (active) and 21.9 µM (active)	–
ClC(Cl)C(Cl)(Cl)Cl	–	8.01%
CO/N=C(\C(=O)OC)c1ccccc1CO/N=C(\C)c1cccc(C(F)(F)F)c1	–	20.2%
Clc1c(Cl)c(Cl)c(Cl)c(Cl)c1Cl	–	-13.5% [at 6.97 µM]
CCNS(=O)(=O)C(F)(F)C(F)(F)C(F)(F)C(F)(F)C(F)(F)C(F)(F)C(F)(F)C(F)(F)F	–	-5.32%
CC(C)N(C(=O)SC/C(Cl)=C/Cl)C(C)C	39.2 µM (active)	–
CSC1=N[C@@](C)(c2ccccc2)C(=O)N1Nc1ccccc1	–	1.65%
CCn1cc[n+](C)c1 (tested in a mixture with another compound)	–	-1.39%
c1ccc2c(c1)cc1ccc3cccc4ccc2c1c34	–	7.59%
